Records with an inconclusive call do not appear. A number with no mark means an inactive call. The call rests on the fitted dose curve; in most records, active means well fitted cell-killing curve with a large enough effect; inconclusive means small, poorly fitted or top-dose-only effect; inactive means flat fitted curve, though single readings scatter.

Data on 5 compounds can be found in PubChem BioAssay (NCATS).
Further: nearly all actives have a fitted effect of over 55% in size.

One assay can be described thus: Cell Viability - LYMP2-017 (AID 972).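 Further: cells exposed to compound for 24 hours at 37 °C; on the % scale 0 is the no-effect control and ±100 the full control effect.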 The note with it: LYMP2-017 lymphoblastoid cell viability; series mostly up to 92.2 µM; activity change, negative = cytotoxicity: at the top concentration. The method, boiled down: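 In this qHTS format, lymphoblastoid cells in complete medium receive test compound for a day at 37 C before ATP content is quantified by luciferase luminescence. Reported AC50 figures come from standard Hill-equation curve fitting.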
For `CN(C)Cc1ccccc1`, the “activity change, negative = cytotoxicity” value was -5.24%.
Consider `O=C(O)CC(O)(CC(=O)O)C(=O)O`, for which the “activity change, negative = cytotoxicity” value is -29.9%.
`CCCCCCCCCC(=O)O`: the “activity change, negative = cytotoxicity” value is -11.4%.
For the compound `COC(C)=O`, the “activity change, negative = cytotoxicity” value is -6.5%.
On the same count and under the same terms, for `C=Cc1ccccc1` the value was -16.4%.

The nature of the next assay: Cell Viability - LYMP2-019 (AID 973).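 Further: cells exposed to compound for 24 h at 37 °C; 0% = DMSO alone and full effect = 92 µM tetraoctylammonium bromide.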 The note with it: LYMP2-019 lymphoblastoid cell line viability; series mostly up to 92.2 µM; activity change, negative = cytotoxicity: at the top concentration. The method, boiled down: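 AC50 values come from Hill-equation modelling of qHTS concentration-response curves, where viability is measured as luciferase-based ATP luminescence in the lymphoblastoid line after 24 hr compound exposure in complete culture medium.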
On to `CN(C)Cc1ccccc1`, for which the “activity change, negative = cytotoxicity” value is -13.3%.
Still for that read-out and setting: for `CCCCCCCCCC(=O)O` the value was 0.619%; for `COC(C)=O`, -11.1%.
Consider `C=Cc1ccccc1`, for which the “activity change, negative = cytotoxicity” value was -28.4%.

Another assay can be described thus: Cell Viability - LYMP2-021 (AID 974).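 Further: compound exposure lasts 24 hours at 37 °C; on the % scale 0 is the no-effect control and ±100 the full control effect.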 The note with it: LYMP2-021 lymphoblastoid cells viability; series mostly up to 92.2 µM; activity change, negative = cytotoxicity: at the top concentration. The method, boiled down: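 In qHTS format, compounds are tested against 2500 lymphoblastoid cells per well for 24 h; viable cell number is inferred from ATP-driven luciferase light, and Hill-equation fitting yields AC50 values.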
In the case of `CN(C)Cc1ccccc1`, the “activity change, negative = cytotoxicity” value is 0.78%.
For `CCCCCCCCCC(=O)O`, the “activity change, negative = cytotoxicity” value was -4.49%.
Consider `COC(C)=O`, for which the “activity change, negative = cytotoxicity” value is -1.33%.
Still for that read-out and setting: for `C=Cc1ccccc1` the value was -17.5%.

A further assay can be described thus: Cell Viability - LYMP2-023 (AID 975).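 Further: cellular ATP measured by luciferase luminescence as viability proxy; cells exposed to compound for 24 hours at 37 °C; plate controls were DMSO only for no effect and 92 µM tetraoctylammonium bromide control for full effect.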 The note with it: LYMP2-023 lymphoblastoid cell viability; series mostly up to 92.2 µM; activity change, negative = cytotoxicity: at the top concentration. Put shortly:
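In this qHTS, ATP-based luciferase luminescence (CellTiter-Glo) is quantified in human lymphoblastoid cells after 24 hr compound treatment at 37 C; tetraoctylammonium bromide serves as positive control. Concentration-response curves are Hill-fitted to give AC50.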
As to `CN(C)Cc1ccccc1`, the “activity change, negative = cytotoxicity” value was -7.83%.
On to `O=C(O)CC(O)(CC(=O)O)C(=O)O`, for which the “activity change, negative = cytotoxicity” value was 6.18%.
Still for that read-out and setting: in the case of `CCCCCCCCCC(=O)O` it was -1.24%.
As for `COC(C)=O`, the “activity change, negative = cytotoxicity” value was 2.52%.
Same read-out and setting: in the case of `C=Cc1ccccc1` it was -1.14%.
